The structures appear in SMILES notation. Records with an inconclusive call do not appear. Calls of active or inactive are those of the source. Calls follow the shape of the dose curve; as a rule, active = well fitted cell-killing curve with a large enough effect; inconclusive = small, poorly fitted or top-dose-only effect; inactive = no such curve, though single readings can be large or run the other way.
Potency is read from the fitted curve at half-maximal effect.

The test can be described thus: qHTS of pediatric cancer cell lines to identify multiple opportunities for drug repurposing: Primary screen for A673 cells (AID 1347092). Also: nearly all actives have a fitted effect of over 45% in size. As to conditions: A673 Ewing sarcoma viability, CellTiter-Glo ATP luminescence, 48 h; series mostly up to 46 µM. From the text: Drug repurposing or repositioning has been offered as a strategy for drug development in oncology programs. This approach has special potential for childhood cancers and other rare or orphan diseases, where the expected return on new drug development has been a disincentive to pharmaceuticals. […] In this project we exploit the poly-pharmacology of drugs to discover new indications via phenotypic screening of a panel of 19 well-characterized cell lines derived from solid tumors seen in children and adolescents. The goal is to identify approved drugs with previously unrecognized anticancer properties that has the potential to reveal new mechanisms and biological processes involved in carcinogenesis or drug resistance. We employed a titration-based paradigm (quantitative high-throughput screening or qHTS), where all compounds were tested at multiple concentrations for their effect on cell viability. Concentration-response curves (CRCs) were derived directly from the primary screen, and both potency and efficacy values were used to identify compounds with robust bioactivity profiles. We screened the NIH Chemical Genomics Center (NCGC) Pharmaceutical Collection (NPC) and Mechanism Interrogation Plate (MIPE) small molecule collections of approved and investigational compounds against these cell lines; and measured metabolically active cells after 48 hours of compound treatment as a proxy for cell viability. […] Assay Submitter: Nathalia J. Martinez, National Center for Advancing Translational Sciences, National Institutes of Health, Rockville, MD, USA; email: natalia.martinez@nih.gov. Shen, M et al. Quantitative high-throughput phenotypic screening of pediatric cancer cell lines identifies multiple opportunities for drug repurposing. Oncotarget 2017 Dec 19;9(4):4758-4772. PMID 29435139.
The cells were obtained from University of North Carolina (UNC), Pediatric Preclinical Testing Program (PPT), and Coriell Institute (CI). qHTS cell viability assay: Cells were assayed in growth media at a density of 500-1,000 cells/well. Five microliters of cells were dispensed into 1,536-well, white, solid-bottom, TC-treated plates (Greiner Bio One) using a multidrop dispenser and incubated at 37 degrees C, 5% CO2, under a humidified atmosphere for 5 hours. Twenty-three nanoliters of compounds and controls (neutral control DMSO or positive control bortezomib at final concentration of 2.3 uM) were subsequently transferred by Kalypsys pintool. For primary screens, the MIPE collection was tested at 11-point dilutions (final concentrations range from 0.78 nM to 46 µM) and the NPC collection at 8-point dilutions (final concentrations range from 0.59 nM to 46 µM). Compounds tested in follow-up screens were assayed at 11-point dilutions. Cells were incubated for 48 hours, followed by addition of 3 uL of CellTiter-Glo (Promega). After a 15min incubation at room temperature, samples were analyzed for luminescence intensity using a ViewLux High-throughput CCD imager equipped with clear filters.
As to `CC(C)(C)NC(=O)[C@H]1CN(Cc2cccnc2)CCN1C[C@@H](O)C[C@@H](Cc1ccccc1)C(=O)N[C@H]1c2ccccc2C[C@H]1O`, the Potency was 0.743 µM (active).

As to `O=C(C=Cc1c(C(=O)O)[nH]c2cc(Cl)cc(Cl)c12)Nc1ccccc1`, the Potency result is “inactive”.

On to `CN(C)c1nc(Cc2ccc(NC(=O)c3ccc4ccccc4c3)cc2)nc(Cl)c1CC(=O)O`, for which the Potency entry is “inactive”.

With `Nc1nc(NCCNc2ncc(-n3ccnc3)c(-c3ccc(Cl)cc3Cl)n2)ccc1[N+](=O)[O-]`, the Potency was 9.35 µM (active).

Consider `C[C@@]12O[C@@H](C[C@]1(O)CO)n1c3ccccc3c3c4c(c5c6ccccc6n2c5c31)CNC4=O`, for which the Potency was 0.743 µM (active).

On to `Nc1cccc(-c2cc3c(Oc4cccc(O)c4)ncnc3[nH]2)c1`, for which the Potency is 14.8 µM (active).

On to `CNC(=O)c1nn(C)c2c1C(C)(C)Cc1cnc(Nc3ccc(N4CCN(C)CC4)cc3)nc1-2`, for which the Potency was 2.96 µM (active).

In the case of `COc1cc2c(Oc3ccc(NC(=O)C4(C(=O)Nc5ccc(F)cc5)CC4)cc3F)ccnc2cc1OCCCN1CCOCC1`, the Potency was 2.35 µM (active).

Turning to `CNc1nccc(-c2cccnc2Oc2cc(C(=O)Nc3cccc(C(F)(F)F)c3)ccc2C)n1`, the Potency was 2.96 µM (active).

Take `O=c1[nH]nc(Sc2ncc([N+](=O)[O-])s2)n1-c1ccc2c(c1)OCCO2`: the Potency is 3.72 µM (active).

`CNC(=O)c1ccc(N2C(=S)N(c3cnc(C#N)c(C(F)(F)F)c3)C(=O)C23CCC3)cc1F`: the Potency is 1.48 µM (active).

`C[C@@H]1COC(Nc2ccc3ncnc(Nc4ccc(OCc5nccs5)c(Cl)c4)c3c2)=N1`: the Potency was 0.935 µM (active).

Take `Cn1cncc1[C@@](N)(c1ccc(Cl)cc1)c1ccc2c(c1)c(-c1cccc(Cl)c1)cc(=O)n2C`: the Potency is 23.5 µM (active).

For `O=C(O)c1ccc2c(c1)nc(Nc1cccc(Cl)c1)c1ccncc12`, the Potency is 4.69 µM (active).

For `C1=CCOCc2cc(ccc2OCCN2CCCC2)Nc2nccc(n2)-c2cccc(c2)OCC1`, the Potency is 2.35 µM (active).

`COc1cc(-c2nn(C3CCC(N4CCN(C(C)=O)CC4)CC3)c3ncnc(N)c23)ccc1NC(=O)c1cc2ccccc2n1C` (stereo not given): the Potency was 0.235 µM (active).

With `Nc1ccn([C@@H]2CS[C@H](CO)O2)c(=O)n1`, the Potency result was “inactive”.

Consider `CC(C)[C@H](C(=O)Nc1ccc(C(=O)NO)cc1)c1ccccc1`, for which the Potency is 1.18 µM (active).

As to `Cc1cc(Nc2cc(CN3CCOCC3)c3nc(C)c(Cc4ccc(Cl)cc4F)n3n2)n[nH]1`, the Potency was 5.9 µM (active).

For the molecule `CCOc1ccccc1OCCNC(C)Cc1ccc(OC)c(S(N)(=O)=O)c1` (stereo not given), the Potency entry was “inactive”.

As to `COc1ccc2c(c1)CC[C@@H](CN(C)CC(=O)O)[C@H]2c1ccccc1`, the Potency is 1.87 µM (active).

As to `CN1CCN(c2ccc3nc(-c4c(N)c5c(F)cccc5[nH]c4=O)[nH]c3c2)CC1`, the Potency is 14.8 µM (active).

For the molecule `O=C(Nc1cn[nH]c1-c1nc2ccc(CN3CCOCC3)cc2[nH]1)NC1CC1`, the Potency was 1.48 µM (active).

Regarding `O=C(Cc1ccc(-c2ccc(OCCN3CCOCC3)cc2)cn1)NCc1ccccc1`, the Potency was 0.0235 µM (active).

Regarding `CC1(C)CC(=O)c2c(C(F)(F)F)nn(-c3ccc(C(N)=O)c(NC4CCC(OC(=O)CN)CC4)c3)c2C1` (stereo not given), the Potency is 0.235 µM (active).

Take `N#Cc1c(O)c2c(-c3ccc(-c4ccccc4O)cc3)csc2[nH]c1=O`: the Potency entry was “inactive”.

`CC(=O)Nc1sc2c(c1-c1nc3ccccc3s1)CNC2`: the Potency was 18.7 µM (active).

On to `Clc1cccc(-n2nnnc2NCc2ccccc2Oc2ccccn2)c1Cl`, for which the Potency result was “inactive”.

In the case of `CN(C1CCc2c(c3ccccc3n2CC(=O)O)C1)S(=O)(=O)c1ccc(F)cc1` (stereo not given), the Potency is 0.935 µM (active).

Turning to `CCCCCN(CCC12CC3CC(CC(C3)C1)C2)C(=O)NCCCc1ccncc1`, the Potency was 18.7 µM (active).

In the case of `CC(=O)c1c(C)c2cnc(Nc3ccc(N4CCNCC4)cn3)nc2n(C2CCCC2)c1=O`, the Potency was 14.8 µM (active).

In the case of `CC[C@@H]1C(=O)N(C)c2cnc(Nc3ccc(C(=O)NC4CCC(N5CCN(CC6CC6)CC5)CC4)cc3OC)nc2N1C(C)C` (stereo not given in full), the Potency was 0.0935 µM (active).

As to `C[C@@H]1CN(CC(=O)Nc2ccc3c(c2)Cc2cccc(-c4cc(=O)cc(N5CCOCC5)o4)c2S3)C[C@H](C)O1`, the Potency was 14.8 µM (active).

On to `O=C(O)c1ccc2cc(-c3ccc(O)c(C45CC6CC(CC(C6)C4)C5)c3)ccc2c1`, for which the Potency is 2.35 µM (active).

Consider `OCCCNc1cc(-c2ccnc(Nc3cccc(Cl)c3)n2)ccn1`, for which the Potency is 0.0469 µM (active).

Turning to `O=C(O)CCCc1c[nH]c2ccccc12`, the Potency result was “inactive”.

With `CCCCOc1c(C(=O)c2c(F)cc(C)cc2F)cnc2n[nH]cc12`, the Potency is 2.35 µM (active).

For the molecule `COc1ccc2c(OCc3nnc4ccc(-c5ccccc5)nn34)ccnc2c1`, the Potency result is “inactive”.

With `CC(C)=CCCC(C)=CCCC(C)=CCSc1ccccc1C(=O)O`, the Potency was 5.9 µM (active).

Turning to `Cc1cc(Nc2cc(NC(=O)c3c(Cl)cccc3Cl)ccn2)nc(N)n1`, the Potency was 1.18 µM (active).

The values above are taken from PubChem BioAssay (NCATS).
